# Records with an inconclusive call do not appear. The source made the active and inactive calls. Unless noted, how the calls were made is not given here.
# Assays:
# [1] = biological target: ATP-dependent translocase ABCB1 (Homo sapiens) (UniProt P08183); experiment: P-glycoprotein substrate transport blockade – cell-based (AID 377; in the data active means fluorescence slope change above about 50%); settings: MDR1-expressing cells, fluorescent substrate accumulation slope; stronger effect = higher value; concentration not given here
# Sequence of ATP-dependent translocase ABCB1 (Homo sapiens) (P08183 whole entry, looked up): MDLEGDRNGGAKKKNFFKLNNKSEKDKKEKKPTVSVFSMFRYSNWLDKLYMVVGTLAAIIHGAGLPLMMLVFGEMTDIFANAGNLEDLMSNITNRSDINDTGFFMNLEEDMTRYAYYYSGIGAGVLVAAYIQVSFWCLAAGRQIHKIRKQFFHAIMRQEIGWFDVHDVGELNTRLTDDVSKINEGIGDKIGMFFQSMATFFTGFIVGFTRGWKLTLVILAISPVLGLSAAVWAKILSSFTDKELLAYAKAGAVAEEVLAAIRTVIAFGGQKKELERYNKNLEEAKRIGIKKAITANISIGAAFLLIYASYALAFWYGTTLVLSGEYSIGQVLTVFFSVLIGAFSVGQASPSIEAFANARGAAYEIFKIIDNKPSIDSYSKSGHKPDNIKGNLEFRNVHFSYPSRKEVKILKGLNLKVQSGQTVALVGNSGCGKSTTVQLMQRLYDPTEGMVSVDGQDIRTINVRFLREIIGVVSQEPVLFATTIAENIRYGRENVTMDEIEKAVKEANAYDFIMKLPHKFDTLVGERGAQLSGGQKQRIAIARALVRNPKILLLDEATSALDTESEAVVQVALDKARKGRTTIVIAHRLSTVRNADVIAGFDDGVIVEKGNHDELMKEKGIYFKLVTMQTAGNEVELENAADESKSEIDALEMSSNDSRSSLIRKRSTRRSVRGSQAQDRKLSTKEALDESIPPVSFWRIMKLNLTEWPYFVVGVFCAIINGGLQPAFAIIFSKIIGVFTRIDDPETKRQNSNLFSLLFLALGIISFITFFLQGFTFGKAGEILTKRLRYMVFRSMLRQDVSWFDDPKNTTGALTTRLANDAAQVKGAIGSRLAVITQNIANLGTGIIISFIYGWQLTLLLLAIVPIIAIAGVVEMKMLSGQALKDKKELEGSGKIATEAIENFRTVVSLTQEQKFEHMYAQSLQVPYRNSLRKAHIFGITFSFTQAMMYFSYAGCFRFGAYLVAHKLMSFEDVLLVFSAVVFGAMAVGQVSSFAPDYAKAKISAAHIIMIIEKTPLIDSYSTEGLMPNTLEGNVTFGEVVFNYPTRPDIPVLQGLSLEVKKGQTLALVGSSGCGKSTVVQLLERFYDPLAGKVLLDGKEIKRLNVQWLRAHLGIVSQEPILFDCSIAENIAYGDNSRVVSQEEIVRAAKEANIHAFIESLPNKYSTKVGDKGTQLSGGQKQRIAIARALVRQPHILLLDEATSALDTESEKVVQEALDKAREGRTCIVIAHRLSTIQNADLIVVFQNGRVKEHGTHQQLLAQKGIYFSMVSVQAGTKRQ
# [2] = GFP-Q80 aggregate reduction, neuronal-like cells, cell-based, NGF-treated PC12, GFPQ80 (AID 1614); settings: PC12 NGF-treated GFP-polyQ80 inclusion reduction;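 further: lower means fewer inclusions and 0 means no inclusions at all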
# [3] = compounds altering circadian rhythm period length – cell-based, LOPAC library, luminescence reporter (AID 2774); settings: circadian reporter cells, at 7 µM, actives lie on both sides;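 further: values are relative to mean of DMSO wells on each plate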
# [4] = test system: Hepatitis C virus NS3 helicase; experiment: blockers of NS3h binding to ssDNA – biochemical, fluorescence polarization, LOPAC1280 library, primary screen (AID 687035; in the data active means inhibition above about 37%); settings: Purified HCV NS3 helicase, Cy5-dT15 ssDNA binding fluorescence polarization; stronger effect = higher value; concentration not given here
# [5] = compounds altering Cy5-DNA-NS3h complex signal – biochemical, LOPAC1280, artefact control for HCV NS3 helicase inhibitor project (AID 687037); settings: Cy5-DNA-NS3h complex fluorescence interference counterscreen
# [6] = test system: Neuropilin-2 / VEGF-C interaction (human); experiment: small molecules blocking Neuropilin-2/VEGF-C interaction – biochemical, microplate binding format, z-score (AID 743281); settings: microplate NRP2/VEGF-C binding assay; stronger effect = lower value
# [7] = viability loss in pontine glioma line – cell-based, SU-DIPG-XVII, MIPE5.0, CellTiter-Glo, qHTS, dose response (AID 1347060; cut-off not given, nearly all actives have AC50 up to about 26 µM); settings: CellTiter-Glo ATP luminescence
# [8] = viability loss in pontine glioma line – cell-based, SU-DIPG-XIII, MIPE4.0, CellTiter-Glo, qHTS, dose response (AID 1347061; cut-off not given, nearly all actives have AC50 up to about 37 µM;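 further: cells exposed to compound for 48 hours before readout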); settings: CellTiter-Glo ATP luminescence
# [9] = viability loss in pontine glioma line – cell-based, JHH-DIPG-1, MIPE4.0, CellTiter-Glo, qHTS, dose response (AID 1347062; cut-off not given, nearly all actives have AC50 up to about 27 µM;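 on AC50: cells exposed to compound for two days before readout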); settings: JHH-DIPG-1 viability, CellTiter-Glo ATP luminescence
# [10] = viability loss in pontine glioma line – cell-based, SU-DIPG-IV, MIPE4.0, CellTiter-Glo, qHTS, dose response (AID 1347063; cut-off not given, nearly all actives have AC50 up to about 30 µM;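 further: compound exposure lasted 48 hours before the viability readout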); settings: CellTiter-Glo ATP luminescence
# [11] = viability loss in pontine glioma line – cell-based, SU-DIPG-XIII, MIPE5.0, CellTiter-Glo, qHTS, dose response (AID 1347064; cut-off not given, nearly all actives have AC50 up to about 23 µM); settings: CellTiter-Glo ATP luminescence
# [12] = viability loss in pontine glioma line – cell-based, SU-DIPG-XXV, MIPE5.0, CellTiter-Glo, qHTS, dose response (AID 1347065; cut-off not given, nearly all actives have AC50 up to about 26 µM;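 further: cells exposed to compound for 48 hours before ATP readout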); settings: CellTiter-Glo ATP luminescence
# [13] = growth inhibition of DIPG cells – cell-based, MIPE4.0 library, CellTiter-Glo luminescence, qHTS (AID 1347066; cut-off not given, nearly all actives have AC50 up to about 30 µM;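 further: cells exposed to compound for 48 hours before readout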); settings: SU-DIPG-VI viability, CellTiter-Glo ATP luminescence
# [14] = JHH-DIPG-1 glioma cell viability, MIPE5.0 library, CellTiter-Glo luminescence, qHTS (AID 1347067; cut-off not given, nearly all actives have AC50 up to about 26 µM;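 further: cells exposed to compound for 48 hours before readout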); settings: JHH-DIPG-1 glioma viability, CellTiter-Glo ATP luminescence
# [15] = growth inhibition of DIPG cells – cell-based, MIPE5.0 library, qHTS (AID 1347068; cut-off not given, nearly all actives have IC50 up to about 30 µM); settings: SU-DIPG-XXV viability
# [16] = growth inhibition, single agent or in combination, cell-based, chromothripsis tumors, cisplatin or BGB combos (AID 1671449; in the data active means inhibition above about 80%;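 further: cells exposed for 96 hours; 0% = vehicle DMSO and 100% = killing by high DMSO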); settings: LFS_MB_P medulloblastoma cells
# [17] = growth inhibition, single agent and combos, cell-based, chromothripsis tumors, cisplatin or BGB combos (AID 1671450; in the data active means inhibition above about 80%;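 further: cells exposed to compound for four days; 0% = vehicle DMSO and 100% = cell killing by high DMSO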); settings: HDN33 neuroblastoma cells, stronger effect = higher value
# [18] = growth inhibition, single agents and combos, ICB984, cell-based, cisplatin or BGB combos, synergistic combos for chromothripsis tumors (AID 1671451); settings: ICB984 medulloblastoma cells, drug combinations, stronger effect = higher value;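 further: cells exposed for 96 hours before readout; 0% = vehicle DMSO and 100% = killing by high DMSO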
# [19] = growth inhibition, single agents and combos, HTB85, cell-based, BGB or cisplatin IC20 combos, synergistic combos for chromothripsis tumors (AID 1671453; in the data active means inhibition above about 80%;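 further: cells exposed for 96 hours before readout; 0% = vehicle DMSO and 100% = high DMSO killing control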); settings: HTB85 osteosarcoma cells, drug combinations, stronger effect = higher value
compound,measurement,setting,value
Nc1c2c(nc3ccccc13)CCCC2,fluorescence slope change,[1],56.2% (active)
same,inclusion score,[2],2
same,period change,[3],-0.225 h (inactive)
same,inhibition,[4],-2% (inactive)
same,fluorescence ratio (interference),[5],1 (inactive)
same,z-score,[6],-0.542 (inactive)
same,outcome,[7],inactive
same,outcome,[8],inactive
same,outcome,[9],inactive
same,outcome,[10],inactive
same,outcome,[11],inactive
same,outcome,[12],inactive
same,outcome,[13],inactive
same,outcome,[14],inactive
same,outcome,[15],inactive
C#C[C@]1(O)CC[C@H]2[C@@H]3CCC4=CC(=O)CC[C@@H]4[C@H]3CC[C@@]21CC,fluorescence slope change,[1],-2.5% (inactive)
same,outcome,[7],inactive
same,outcome,[8],inactive
same,outcome,[9],inactive
same,outcome,[10],inactive
same,outcome,[13],inactive
same,outcome,[14],inactive
same,outcome,[15],inactive
CC(=O)OCC(=O)[C@@]12OC(C)(C)O[C@@H]1C[C@H]1[C@@H]3C[C@H](F)C4=CC(=O)C=C[C@]4(C)[C@@]3(F)[C@@H](O)C[C@@]12C,fluorescence slope change,[1],14.5% (inactive)
same,outcome,[8],inactive
same,outcome,[9],inactive
same,outcome,[11],inactive
same,outcome,[12],inactive
same,outcome,[13],inactive
same,outcome,[15],inactive
O=C1N=C(O)CN1/N=C/c1ccc(-c2ccc([N+](=O)[O-])cc2)o1,fluorescence slope change,[1],54.9% (active)
same,inclusion score,[2],1.5
CNC(=O)Oc1ccc2c(c1)[C@]1(C)CCN(C)[C@@H]1N2C,inclusion score,[2],2
same,period change,[3],0.16 h (inactive)
same,inhibition,[4],-2% (inactive)
same,fluorescence ratio (interference),[5],1 (inactive)
CN1CCN(CCCN2c3ccccc3Sc3ccc(C(F)(F)F)cc32)CC1,fluorescence slope change,[1],134% (active)
same,period change,[3],0.025 h (inactive)
same,inhibition,[4],-6% (inactive)
same,fluorescence ratio (interference),[5],0.9 (inactive)
same,z-score,[6],0.311 (inactive)
same,AC50,[8],18.7 µM (active)
same,outcome,[9],inactive
same,AC50,[12],18.6 µM (active)
same,outcome,[13],inactive
same,AC50,[14],23.5 µM (active)
CCn1cc(C(=O)O)c(=O)c2cc(F)c(N3CCNCC3)cc21,fluorescence slope change,[1],98.4% (active)
same,inclusion score,[2],2
same,outcome,[8],inactive
same,outcome,[9],inactive
same,outcome,[11],inactive
same,outcome,[12],inactive
same,outcome,[13],inactive
same,outcome,[15],inactive
same,inhibition,"[16]; at 0.5 µM, stronger effect = higher value",7.63% (inactive)
same,inhibition,"[16]; measured here: combination with BGB IC20, at 0.005 µM",-17.9%
same,inhibition,"[16]; measured here: combination with BGB IC40, at 0.005 µM",-10.9%
same,inhibition,"[16]; measured here: combination with BGB IC40, at 0.05 µM",-0.516%
same,inhibition,"[16]; measured here: combination with cisplatin, at 0.5 µM, stronger effect = higher value",9.32%
same,inhibition,"[16]; measured here: combination with cisplatin, at 5 µM, stronger effect = higher value",-19.2%
same,inhibition,"[17]; BGB combo, at 5 µM",-0.689%
same,inhibition,[17]; at 0.5 µM,12.2% (inactive)
same,inhibition,"[17]; cisplatin combo, at 5 µM",-11.9%
same,inhibition,"[17]; measured here: with BGB IC20 combination, at 0.5 µM",32.5%
same,inhibition,"[17]; measured here: with cisplatin IC20 combination, at 0.5 µM",3.81%
same,inhibition,"[17]; single agent, at 5 µM",-7.4%
same,inhibition,"[18]; BGB IC20 combo, at 0.005 µM",-26.7%
same,inhibition,"[18]; BGB IC40 combo, at 0.005 µM",-18.2%
same,inhibition,"[18]; BGB IC40 combo, at 0.05 µM",-41.7%
same,inhibition,[18]; at 0.5 µM,-9.23% (inactive)
same,inhibition,"[18]; cisplatin combo, at 0.05 µM",-41.7%
same,inhibition,"[18]; cisplatin combo, at 0.5 µM",-13%
same,inhibition,"[18]; cisplatin combo, at 5 µM",-17.2%
same,inhibition,"[18]; measured here: 5 uM single agent, at 5 µM",-7.24%
same,inhibition,[19]; at 0.5 µM,-8.02% (inactive)
same,inhibition,"[19]; measured here: with BGB IC20, at 0.5 µM",-33.2%
same,inhibition,"[19]; measured here: with BGB IC20, at 5 µM",-19.1%
same,inhibition,"[19]; measured here: with cisplatin IC20, at 0.5 µM",12.6%
same,inhibition,"[19]; measured here: with cisplatin IC20, at 5 µM",-7.29%
same,inhibition,"[19]; single agent, at 5 µM",1.89%
O=c1n(CCCN2CCN(c3cccc(Cl)c3)CC2)nc2ccccn12,fluorescence slope change,[1],85.5% (active)
same,inclusion score,[2],2
same,period change,[3],-0.06 h (inactive)
same,inhibition,[4],0% (inactive)
same,fluorescence ratio (interference),[5],1 (inactive)
same,z-score,[6],0.0689 (inactive)
same,outcome,[8],inactive
same,outcome,[9],inactive
same,outcome,[10],inactive
same,outcome,[13],inactive
Fc1ccc([C@@H]2CCNC[C@H]2COc2ccc3c(c2)OCO3)cc1,inhibition,[4],-1% (inactive)
same,fluorescence ratio (interference),[5],0.9 (inactive)
same,z-score,[6],0.222 (inactive)
same,outcome,[13],inactive
CC1(C)O[C@@H]2C[C@H]3[C@@H]4C[C@H](F)C5=CC(=O)C=C[C@]5(C)[C@H]4[C@@H](O)C[C@]3(C)[C@]2(C(=O)CO)O1,fluorescence slope change,[1],24.8% (inactive)
same,outcome,[7],inactive
same,outcome,[11],inactive
same,outcome,[12],inactive
same,outcome,[14],inactive
same,outcome,[15],inactive
CCN(CC)CC(=O)Nc1c(C)cccc1C,inclusion score,[2],2
same,period change,[3],-0.265 h (inactive)
same,inhibition,[4],-3% (inactive)
same,fluorescence ratio (interference),[5],1 (inactive)
same,z-score,[6],1.47 (inactive)
CNCCCC12CCC(c3ccccc31)c1ccccc12,fluorescence slope change,[1],137% (active)
same,period change,[3],2.03 h (inactive)
same,inhibition,[4],-6% (inactive)
same,fluorescence ratio (interference),[5],0.9 (inactive)
same,z-score,[6],-0.344 (inactive)
same,AC50,[9],20.9 µM (active)
same,AC50,[12],23.5 µM (active)
same,outcome,[13],inactive
same,outcome,[15],inactive
Cc1c(OCC(F)(F)F)ccnc1CS(=O)c1nc2ccccc2[nH]1 (configuration not stated),inclusion score,[2],2
same,period change,[3],-0.035 h (inactive)
same,inhibition,[4],-2% (inactive)
same,fluorescence ratio (interference),[5],1 (inactive)
same,z-score,[6],0.0966 (inactive)
same,outcome,[7],inactive
same,outcome,[10],inactive
same,outcome,[11],inactive
same,outcome,[12],inactive
same,outcome,[13],inactive
same,outcome,[15],inactive
COc1ccc2c(c1)c(CC(=O)O)c(C)n2C(=O)c1ccc(Cl)cc1,fluorescence slope change,[1],95% (active)
same,inclusion score,[2],2
same,period change,[3],0.07 h (inactive)
same,inhibition,[4],-5% (inactive)
same,fluorescence ratio (interference),[5],1 (inactive)
same,z-score,[6],0.68 (inactive)
same,outcome,[7],inactive
same,AC50,[8],18.7 µM (active)
same,outcome,[12],inactive
same,outcome,[13],inactive
same,outcome,[14],inactive
same,outcome,[15],inactive
CCCN1C[C@H](CSC)C[C@@H]2c3cccc4[nH]cc(c34)C[C@H]21,fluorescence slope change,[1],72.8% (active)
same,inclusion score,[2],2
same,period change,[3],0.02 h (inactive)
same,inhibition,[4],-6% (inactive)
same,fluorescence ratio (interference),[5],1 (inactive)
